This is a sample that favours compounds with a hit; in the whole collection about 2.5% have one here.
Cruzain noTriton – blocks cruzain activity in detergent-free assay; purified cruzain, Z-FR-AMC fluorescence, no detergent; P25779; hit rate 2.3% among 200,000; Potency, µM, for the others: max response, negative = inhibition, most hits filed as inhibitors;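 further: plate controls were enzyme without inhibitor for no effect and buffer without enzyme for full effect; nearly all actives have a fitted effect of over 40% in size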
Target sequence (P25779 123-467 limits assumed): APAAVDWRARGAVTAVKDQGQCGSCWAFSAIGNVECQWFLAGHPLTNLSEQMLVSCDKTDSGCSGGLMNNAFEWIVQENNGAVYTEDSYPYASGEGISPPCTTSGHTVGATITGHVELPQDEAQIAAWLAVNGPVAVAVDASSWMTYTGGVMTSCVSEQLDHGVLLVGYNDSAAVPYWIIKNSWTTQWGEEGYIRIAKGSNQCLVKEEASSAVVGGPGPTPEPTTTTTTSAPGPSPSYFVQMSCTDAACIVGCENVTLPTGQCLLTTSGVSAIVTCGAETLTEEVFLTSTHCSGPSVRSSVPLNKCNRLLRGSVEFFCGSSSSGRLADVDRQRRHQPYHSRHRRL
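Purified cruzain at 1.5 nM, pre-incubated 15 min with compound at room temperature in 100 mM sodium acetate pH 5.5, 5 mM DTT, 0.00005% Triton X-100. Reaction started with 2 uM Z-FR-AMC; AMC fluorescence increase over 60 s gives rate.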
Cruzain inh Det – cruzain (T. cruzi) inhibition with detergent; hit rate 0.43% among 200,000; P25779; Potency, µM, for inactives: max response, negative = inhibition, hits mostly inhibitors; purified cruzain, Z-FR-AMC fluorescence, 0.01% Triton;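 further: plate controls were neutral wells for no effect and buffer without enzyme for full effect; nearly all actives have a fitted effect of over 40% in size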
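15 min RT preincubation of 1.5 nM cruzain with compound, then 2 uM Z-FR-AMC added; kinetic AMC fluorescence, 60 s delta. Triton X-100 0.01%, pH 5.5.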
Active calls of the source: *; ? = inconclusive. The call rests on the fitted dose curve; in most records, active means well fitted curve in the direction sought with a large enough effect; inconclusive means small, poorly fitted or top-dose-only effect, or another doubt; inactive means no such curve, though single readings can be large; an effect the other way counts as inactive or inconclusive. Potency means the concentration at half of the fitted maximal effect.

SMILES | Cruzain noTriton | Cruzain inh Det
Cc1ccc(NC(=S)N2CCCC(c3nc4ccc(C)cc4[nH]3)C2)c(C)c1 (configuration not stated) | -26.0% | ?
Cc1nc(-n2nc(C)c(CCC(C)C)c2C)sc1C(=O)Nc1ccc(Br)cc1 | -7.8% | 0.5%
CCC1CCCCN1CCCNC(=O)c1[nH]c2ccccc2c1Sc1ccc(Cl)cc1 (configuration not stated) | 10.1% | -6.8%
Cc1ccc(-c2nc3cc(NC(=O)c4cc(Br)ccc4Cl)ccc3o2)cc1 | -26.3% | -0.7%
Cc1ccc(NC(=O)Cn2c(=O)nc(-c3ccccc3)c3ccccc32)cc1 | 4.6% | -0.8%
COc1c(F)c(F)c(C(=O)Nc2ccc3oc(-c4ccncc4)nc3c2)c(F)c1F | ? | 0.9%
CCNc1ncc2nc(-c3ccc(Cl)cc3)c(=O)n(Cc3ccc(F)cc3)c2n1 | -1.3% | 7.8%
CCOc1ccc(/C=C2\SC(=S)N(Nc3ccccc3)C2=O)cc1OC | ? | 6.31µM*
Cc1ccc(CNC(=O)Cn2c(=O)n(-c3cccc(Cl)c3)c(=O)c3sc4ccccc4c32)cc1 | 12.6µM* | -3.0%
O=C(NC(=S)Nc1ccccc1N1CCCC1)c1ccc(-c2cccc([N+](=O)[O-])c2)o1 | 5.01µM* | -9.9%
COc1ccc(NC(=O)N2CCc3c(sc4c3CCCC4)C2c2ccc(F)cc2)cc1 (configuration not stated) | ? | -1.9%
CCOc1cccc(CC(=O)N2CCc3c([nH]c4ccccc34)C2c2ccc(C)cc2)c1OCC (configuration not stated) | ? | 1.5%
CCC(C)(C)C(=O)O[C@@H]1C[C@@H](C)C=C2C=C[C@H](C)[C@H](CC[C@@H]3C[C@@H](O)CC(=O)O3)[C@H]21 | ? | -2.8%
Cc1nc(C(=O)Nc2cccc(Cl)c2Cl)nn1-c1cc(OC(C)C)c(Cl)cc1Cl | ? | -1.7%
COc1cc(/C=C/C(=O)c2ccc(NS(=O)(=O)c3ccc(C)cc3)cc2)ccc1OC(F)F | 10µM* | -2.3%
CCOC(=O)COc1nc(N(C)C)nc(N(C)C)n1 | 4.1% | 12.1%
COc1ccc(OCC(=O)Nc2ccc(-c3nc4cc(C)c(C)cc4o3)cc2)cc1 | 1.4% | 0.7%
ClCCCCl | -1.2% | 3.1%
CCOc1ccccc1C(=O)Nc1c(C(=O)Nc2ccc(F)cc2)oc2ccccc12 | 8.7% | -2.0%
O=C(O)C1CC2(C1)CC(C(=O)O)C2 (configuration not stated) | 3.6% | -0.3%
COc1ccc(-c2sc(NC(C)=O)nc2-c2ccccc2)cc1 | 13.6% | -10.4%
O=c1cc(-c2cccs2)oc2ccc(Cl)cc12 | 0.2% | -2.6%
COc1ccc(NC(=O)Nc2c[nH]c(=O)[nH]c2=O)c(OC)c1 | -2.1% | 2.3%
COc1ccc2c(c1)C(=O)[C@H](OC(=O)NCc1ccco1)[C@@H](c1ccc(OC)c(Br)c1)O2 | -13.1% | -1.5%
COc1ccccc1-c1nc(C#N)c(N2CCN(Cc3ccccc3)CC2)o1 | -2.0% | -18.8%
SMILES | Cruzain noTriton | Cruzain inh Det
COC(=O)c1n[nH]n(-c2ccccc2)c1=O | -9.7% | 0.4%
Cc1cc2ccccc2c[n+]1CC(O)C[n+]1cc2ccccc2cc1C | 8.4% | 3.3%
Cc1cccc(NC(=O)c2cc(S(=O)(=O)N3CCc4ccccc43)ccc2F)c1C | ? | -0.2%
c1cc2c3c(c1)ccc1cccc(c13)C2 | -3.7% | 3.5%
CCOc1ccc(CNC(=S)N/N=C\c2ccc([N+](=O)[O-])cc2)cc1 | 20µM* | -4.0%
O=C1CCCC2=C1C(c1cn(-c3ccccc3)nc1-c1cccs1)c1c([nH]c(=O)[nH]c1=O)N2 (configuration not stated) | 12.6µM* | 14.1µM*
CC(C)c1nn2c(=O)cc(COC(=O)c3cccc(NC(=O)c4cccs4)c3)nc2s1 | -5.9% | 0.4%
Nc1nc(SCc2ccc(Cl)cc2Cl)nc2nc3c(cc12)CCCC3 | 12.6µM* | 14.1µM*
Cc1cc(C)c(S(=O)(=O)NCCc2sc3nc(-c4ccc(F)cc4)nn3c2C)c(C)c1 | 27.9% | -6.8%
CCOc1ccccc1C(=O)NCC(=O)OCC(=O)c1ccc2c(c1)OCCO2 | ? | 25.1µM*
CCC(C(=O)N1CCN(c2cc(Cl)ccc2C)CC1)n1nc(C)n2c(cc3occc32)c1=O (configuration not stated) | 19.9% | -5.2%
COc1ccccc1NC(=S)NC(=O)c1ccc(-c2ccc(Cl)cc2)o1 | ? | -2.9%
Cc1cc(C)c2oc(-c3ccc(NC(=O)c4cc(Br)ccc4Cl)cc3)nc2c1 | 2.51µM* | -1.3%
Cc1ccc(CCNC(=O)c2cc3n(n2)CCCN(Cc2ccc(C)cc2)C3=O)cc1 | -0.2% | -1.0%
CCOc1ccc(NC(=S)/C(=C(\[O-])c2ccc(C)c([N+](=O)[O-])c2)[n+]2ccccc2)cc1 | 25.1µM* | -5.9%
CCOC(=O)c1c(C2COc3ccccc3O2)csc1NC(=O)c1ccccc1 (configuration not stated) | 25.1µM* | -13.1%
CC(=O)Nc1nonc1-c1nnc(SCC(=O)Nc2cc(C)ccc2C)n1-c1ccccc1 | ? | -0.9%
COc1cc(/C=C2\SC(=S)N(Nc3ccccc3)C2=O)cc(OC)c1OC | 13.6% | -1.1%
COc1ccccc1CNC(=O)c1ccc2nc3[nH]c4ccccc4c3nc2c1 | ? | -2.5%
CCN(C(=O)Cn1nnc2sc3c(c2c1=O)CCC(C(C)(C)C)C3)c1cccc(C)c1 (configuration not stated) | -3.9% | 0.2%
COc1c(-c2coc3cc4c(cc3c2=O)CC(O)C(C)(C)O4)ccc2c1C=CC(C)(C)O2 (configuration not stated) | ? | 1.1%
O=C(Nc1ccc2oc(-c3ccncc3)nc2c1)c1c(F)c(F)c(F)c(F)c1F | 10µM* | 3.5%
COc1ccc(NC(=O)C(C)n2nc(-c3ccc(C)c(C)c3)ccc2=O)cc1OC (configuration not stated) | ? | -10.3%
CCOC(=O)C(Sc1ncnc2c1sc1nc(N3CCOCC3)c3c(c12)CCCC3)c1ccccc1 (configuration not stated) | 3.16µM* | 8.3%
CCCOc1ccc(-c2nn(-c3ccccc3)cc2/C=C2\SC(N)=NC2=O)cc1 | ? | 0.2%
SMILES | Cruzain noTriton | Cruzain inh Det
NC(N)=NS(=O)(=O)c1ccc(NC(=S)NC(=O)c2sc3ccccc3c2Cl)cc1 | 10µM* | -3.4%
COc1ccc(-c2ccc(C#N)c(OC(=O)c3c(Cl)cccc3Cl)n2)cc1 | ? | 28.2µM*
COc1ccc(S(=O)(=O)n2nc(OC(=O)c3ccccc3)cc2N)cc1 | -15.7% | -15.2%
COc1ccc(C(=O)Nn2c(SCC(=O)c3ccccc3)nc3ccccc3c2=O)cc1 | ? | -4.3%
Cc1ccc(NS(=O)(=O)c2cnc(N)nc2)c(C)c1 | -0.8% | -3.0%
COC(=O)c1sc(NC(=O)C2c3ccccc3Oc3ccccc32)c(C(=O)OC)c1C | 10µM* | -2.5%
COc1ccc(-c2csc(NC(=O)c3cc(-c4cccs4)nc4ccccc34)n2)c(OC)c1 | 5.01µM* | 1.9%
COc1ccc(C(=O)Nn2c(SCc3ccc([N+](=O)[O-])cc3)nc3ccccc3c2=O)cc1 | 31.6µM* | 5.5%
Cc1nc(NC(=O)c2ccccc2)sc1-c1csc(Nc2ccc(Cl)cc2)n1 | 3.98µM* | 6.6%
CCOC(=O)CNC(=O)O[C@@H]1Cc2cc(OC)ccc2O[C@H]1c1cccc(OC)c1 | -1.5% | 2.1%
